Out of some 39,000 compounds screened, about 3,300 (8.5%) were called active. Only a selection was taken, and actives are over-represented in it overall.

The test system of this test is HepG2. The test is described as follows: cytotoxicity call (relative viability < 0.9). The note with it: 10 µM.
Regarding `O.O=c1ccc2cc(OC3OC(CO)C(O)C(O)C3O)c(O)cc2o1` (stereo not drawn), the cytotoxicity call is “inactive”. On to `c1ccc2c(c1)Nc1ccccc1S2`, for which the cytotoxicity call is “active”. Take `O[C@@]12CCCC[C@@H]1CNCC2`: the cytotoxicity call was “inactive”. `COC(=O)[C@H]1[C@H](CO)[C@H]2Cn3c(ccc(C4=CCCC4)c3=O)[C@@H]1N2S(=O)(=O)c1cn(C)cn1`: the cytotoxicity call was “inactive”. The result for `Cc1cc(O)ccc1Cl` reads “active”; that for `C[C@H]1CN([C@@H](C)CO)C(=O)CCCn2nncc2CO[C@@H]1CN(C)C(=O)Oc1cccc2ccccc12`, “inactive”. Take `NCCc1ccc(C(=O)c2ccccc2)cc1`: the cytotoxicity call was “inactive”. For `COCCCNC(=O)[C@]1(Cc2ccccc2N=[N+]=[N-])N=C(c2ccc(OCCCO)cc2)O[C@@H]1c1ccccc1N=[N+]=[N-]`, the cytotoxicity call is “inactive”.

As for `COC(C)(C)CCC[C@H](C)C/C=C/C(C)=C/C(=O)OC(C)C`, the cytotoxicity call was “inactive”.

In the case of `COC12CC(COC(=O)c3cncc(Br)c3)CN(C)C1Cc1cn(C)c3cccc2c13` (stereo not drawn), the cytotoxicity call was “active”. The result for `CC1(C)CCC(C)(C)c2cc(-c3csc(CC#N)n3)ccc21` reads “inactive”; that for `NCCc1ccncc1`, “inactive”; that for `N[C@@]1(C(=O)O)CC[C@@H](C(=O)O)C1.N[C@]1(C(=O)O)CC[C@H](C(=O)O)C1`, “inactive”.

Regarding `COc1ccc([C@H]2CC(=O)N3CCNC[C@@H]23)cc1`, the cytotoxicity call is “inactive”.

Consider `Cc1ccc(OC(=O)N(C)C[C@H]2OCc3ccccc3-c3c(n(C)c4ccccc34)C(=O)N([C@H](C)CO)C[C@@H]2C)cc1`, for which the cytotoxicity call is “active”.

Turning to `C[C@@H]1CN([C@H](C)CO)C(=O)CCCn2cc(nn2)CO[C@@H]1CN(C)C(=O)Oc1ccc2ccccc2c1`, the cytotoxicity call was “inactive”. On to `CC(=O)[O][PbH2][O]C(C)=O`, for which the cytotoxicity call is “inactive”. For the compound `c1ccc2sc(C3(N4CCCCC4)CCCCC3)cc2c1`, the cytotoxicity call is “inactive”. As for `CC(=O)[O][Hg][c]1ccccc1`, the cytotoxicity call was “active”. Under `COc1cc2c(cc1OC)C1CC(=O)C(CC(C)C)CN1CC2` (stereo not drawn) stands “active”; under `CCC1(c2ccccc2)C(=O)NC(=O)NC1=O`, “inactive”. As for `Cl.NNCc1ccccc1`, the cytotoxicity call is “inactive”. The result for `Cn1cnc(CCN)c1` reads “inactive”; that for `C[C@@H](N)Cc1c[nH]c2ccc(OCc3cccs3)cc12`, “inactive”.

Consider `COc1ccc(N(C(=O)Oc2c(C)cccc2C)c2ccnc(Nc3ccc(N4CCN(C)CC4)cc3)n2)c(OC)c1`, for which the cytotoxicity call was “inactive”. The result for `O=C(OC1CC2CCC(C1)[N+]21CCCC1)C(O)(c1ccccc1)c1ccccc1.[Cl-]` (stereo not drawn) reads “inactive”; that for `O=C1CCCC2C3CC(CN12)C1CCCCN1C3.[O-][Cl+3]([O-])([O-])O` (stereo not drawn), “inactive”; that for `OCCN1CC2(CCN(c3nccs3)C2)C1`, “inactive”. Consider `Cc1cc([N+](=O)[O-])cnc1N1CCNCC1`, for which the cytotoxicity call is “inactive”.

`COCCCNC(=O)C1[C@@H]2CC[C@H]1CNC2` (stereo partly drawn): the cytotoxicity call is “inactive”. In the case of `C[C@@]1(C(=O)O)[C@H]2CC[C@@H](O2)[C@@]1(C)C(=O)O`, the cytotoxicity call is “active”. In the case of `CN(CC[C@H](N)CC(=O)N[C@H]1C=C[C@@H](n2ccc(N)nc2=O)O[C@@H]1C(=O)O)C(=N)N`, the cytotoxicity call was “inactive”. The result for `OC[C@H]1O[C@@H](Oc2c[nH]c3ccc(Br)c(Cl)c23)[C@H](O)[C@@H](O)[C@H]1O` reads “inactive”; that for `NC(=O)c1cn([C@@H]2O[C@H](CO)[C@@H](O)[C@H]2O)c2ncnc(N)c12`, “active”; that for `O=C1C=C2C(=CCO[C@@H]2O)O1`, “inactive”.

As for `c1cnc2[nH]cc(CN3CCNCC3)c2c1`, the cytotoxicity call was “inactive”. Under `CCN1C[C@]23CNC[C@@H](C[C@H]2S1(=O)=O)O3` stands “inactive”; under `N#Cc1cnccn1`, “inactive”.

`C[C@@H]1CCC(=O)O1`: the cytotoxicity call was “inactive”. With `CC(C)C12CN3CCN(CC(C3)C1=O)C2`, the cytotoxicity call is “inactive”. The result for `Cc1o[nH]c(=O)c1C[C@@H](N)C(=O)O` reads “inactive”; that for `Nc1nc(Cl)ncc1[N+](=O)[O-]`, “inactive”; that for `O[C@H]1[C@H](O)[C@@H](O)CO[C@H]1NCCc1ccccc1`, “inactive”. Turning to `CN(C)C(=O)Oc1ccc[n+](C)c1.[Br-]`, the cytotoxicity call is “active”. The result for `CC[C@@H](N)[C@@H](O)c1ccc(O)c(O)c1` reads “inactive”; that for `COCCN1[C@@H]2CC[C@H]1CN(c1ncccn1)C2`, “inactive”. For `C/C(=C\[C@@H](N)C(=O)O)CP(=O)(O)O`, the cytotoxicity call is “inactive”.

As for `CC(C)C[C@@H]1C(=O)N2CCC[C@@H]2[C@]2(O)O[C@@](NC(=O)[C@@H]3C=C4c5cccc6[nH]c(Br)c(c56)C[C@@H]4N(C)C3)(C(C)C)C(=O)N12`, the cytotoxicity call is “inactive”.

With `COc1cccc(C2(N)CCCC2)c1`, the cytotoxicity call was “inactive”. For `COC1C(O)C(C)OC(OC2CCC3(C=O)C(CCC4C3CCC3(C)C(C5=CC(=O)OC5)CCC43O)C2)C1O` (stereo not drawn), the cytotoxicity call was “active”. In the case of `CC(=O)OC1CC2C(C)(C)C(=O)C=CC2(C)C2CCC3(C)C(=CC(=O)OC3c3ccoc3)C12C` (stereo not drawn), the cytotoxicity call was “active”. As for `CC(C)C[C@@H]1NC[C@@H]2CCCN2C1=O`, the cytotoxicity call was “inactive”. For `N[C@@H](C(=O)O)c1cc(=O)[nH]o1`, the cytotoxicity call was “inactive”.

Source of the values: the antibiotic and cytotoxicity screens of Wong et al. (2023).
